Laboratory results reported in PubChem BioAssay (NCI).
This is part of a sample that, as a whole, favours compounds with a hit. Of some 83,000 tested, about 20% had one in any assay.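 How to read the values: 0–100, growth inhibition (40 = 60% inhibited); 0, no net growth; -100 to 0, cell death (-40 = 40% of starting cells died; -100 = all dead).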 Values without a mark were called inactive. Activity calls are given as the source filed them. How the source made its calls: active means growth percent below 10; inactive means the rest.

The molecules below were run on HT29 colon (assay: NCI-60 one-dose screen, 48 h (100 = growth as untreated, 0 = no growth, -100 = all killed)). Conditions: 10 µM unless noted.

Row | Structure (SMILES) | growth
1 | COc1cc(-c2nc(-c3nc4cc(C(=O)c5ccccc5)ccc4[nH]3)cc3c2[nH]c2ccccc23)cc(OC)c1OC | 104%
2 | COc1cc(C2=NOC(c3cc(OC)c(OC)c(OC)c3)C2)ccc1OCCCCOc1cc2c(cc1OC)C(=O)N1CCC[C@H]1C=N2 (stereo partly specified) | -12.3% (active)
3 | O=C(CCCCCCc1nc2ccc(Br)cc2[nH]1)NO | 1.25% (active)
4 | CCCCOc1ncnc2nc[nH]c12 | 96.3%
5 | CC(C)=CCC[C@H](C)c1ccc(C)c2c1OCN(CCO)C2 | 68.7%
6 | Nc1cccc(S(=O)(=O)c2cccc(N)c2)c1 | 110%
7 | O=C(Nc1ccc2ncnc(Nc3ccc(F)c(Cl)c3)c2c1)c1cccs1 | 58.7%
8 | O=[N+]([O-])c1ccccc1CN1CCCCC1 | 113%
9 | COc1cc2c(cc1OCCCOc1cc3c(cc1OC)C(=O)N1CCC[C@H]1C=N3)C=CC(C)(C)O2 | 99.7%
10 | CCCCCCCCCC1=NC(C)(C)CN1C(C)(C)CO | 49.2%
11 | COCCn1c(Nc2ccc(C(=O)NO)cc2)nc2ccccc21 | 44.1%
12 | O=C(CSc1ccc(Cl)cc1)Nc1ccc(-c2nc3ccccc3s2)c(Cl)c1 | 57%
13 | COc1cc(/C=C2\C(=O)Nc3ccc(N(C)C)cc32)cc(OC)c1OC | 9.36% (active)
14 | CC(C)(C)NC(=O)C(OC(=O)C1CCc2cc(F)ccc2O1)c1ccccc1Cl (stereo unspecified) | 103%
15 | CSCCC1NC(=O)C(C(C)=Nc2ccccc2)=C1O (stereo unspecified) | 108%
16 | CC1(C)C2CCC(O)(C(=O)O)C1C2 (stereo unspecified) | 110%
17 | COc1ccc(CCN2COc3c([C@@H](C)CCC=C(C)C)ccc(C)c3C2)cc1OC | 8.29% (active)
18 | COc1ccc(C(=O)C(CN(C)C)c2ccccc2)cc1 (stereo unspecified) | 19.1%
19 | Oc1ccc(CCCCCCc2ccc(O)cc2)cc1 | 83.6%

Row | Structure (SMILES) | growth
20 | c1ccc(C2=Nc3ccccc3SC2)cc1 | 109%
21 | O=C(O)c1cn(-c2ccccc2)nc1-c1ccc(O)cc1 | 94.7%
22 | COc1cc(/C=C/C(=O)c2c(C)nc3ccccc3c2C)ccc1OCCCOc1cc2c(cc1OC)C(=O)N1CCC[C@H]1C=N2 | -71.9% (active)
23 | COc1ccc(Br)c2ccccc12 | 110%
24 | CC(=O)c1cccc(Nc2ncnc3ccc(NC(=O)c4ccco4)cc23)c1 | 82.9%
25 | CCN(CC)c1ccc(C(=N)c2ccc(N(C)C)cc2)cc1 | 0.0991% (active)
26 | CCCCCCCCCCCCCCCCCC1=NC(C)(C)CN1C(C)(C)CO | -100% (active)
27 | COC(=O)c1ccc(NC(N)=NCCC(C)(C)c2ccc(C(F)(F)F)cc2)nc1 | 11.6%
28 | CCCCCCCCCCCC1=NC(C)(C)CN1C(C)(C)CO | -29.3% (active)
29 | CO[C@@]12[C@@H]3NC3CN1C1=C(C(=O)C(N)=C(C)C1=O)[C@@H]2COC(N)=O (stereo partly specified) | -18.1% (active)
30 | Cc1cc(NC(=O)c2ccc(N)cc2)ccc1N=Nc1ccc2cc(S(=O)(=O)O)cc(S(=O)(=O)O)c2c1 | 99%
31 | CCCCCCCCCCCCCCCC1=NCC[N+]1(CCO)CCO | 12.4%
32 | CC1CN(CCCOC(=O)Nc2ccc(Cl)cc2)CCN1C(C)(C)C (stereo unspecified) | 104%
33 | O=c1c2sc3ccccc3c2nnn1-c1ccc(F)c(Cl)c1 | 69.9%
34 | Clc1ccccc1Nc1nnc(-c2ccncc2)s1 | 105%
35 | COc1cc2c(cc1I)-c1c(cc(OC)c(OC)c1OC)CC[C@@H]2NC(C)=O | 4.21% (active)
36 | COC(=O)c1cc(Cl)cc([N+](=O)[O-])c1O | 110%
37 | CCN(CC)c1ccc2nc3c4ccccc4c(=O)cc-3n(-c3ccccc3)c2c1 | 6.55% (active)

These molecules were tested on SNB-75 CNS in the same assay as above. Conditions: 10 µM unless noted.

Row | Structure (SMILES) | growth
38 | COc1cc(-c2nc(-c3nc4cc(C(=O)c5ccccc5)ccc4[nH]3)cc3c2[nH]c2ccccc23)cc(OC)c1OC | 71.5%
39 | COc1cc(C2=NOC(c3cc(OC)c(OC)c(OC)c3)C2)ccc1OCCCCOc1cc2c(cc1OC)C(=O)N1CCC[C@H]1C=N2 (stereo partly specified) | -87.7% (active)
40 | O=C(CCCCCCc1nc2ccc(Br)cc2[nH]1)NO | -2.57% (active)
41 | CCCCOc1ncnc2nc[nH]c12 | 95.7%
42 | CC(C)=CCC[C@H](C)c1ccc(C)c2c1OCN(CCO)C2 | 58.7%
43 | O=C(Nc1cccc(Cl)c1)Nc1cc(C(F)(F)F)ccc1Cl | 18.2%
44 | CCCCC(CCc1ccccn1)C(=O)c1ccccc1 (stereo unspecified) | 89.8%
45 | Nc1cccc(S(=O)(=O)c2cccc(N)c2)c1 | 88.3%
46 | O=C(Nc1ccc2ncnc(Nc3ccc(F)c(Cl)c3)c2c1)c1cccs1 | 50.5%
47 | O=[N+]([O-])c1ccccc1CN1CCCCC1 | 87.8%
48 | COc1cc2c(cc1OCCCOc1cc3c(cc1OC)C(=O)N1CCC[C@H]1C=N3)C=CC(C)(C)O2 | 93.8%
49 | CCCCCCCCCC1=NC(C)(C)CN1C(C)(C)CO | 102%
50 | COCCn1c(Nc2ccc(C(=O)NO)cc2)nc2ccccc21 | 22.1%
51 | O=C(CSc1ccc(Cl)cc1)Nc1ccc(-c2nc3ccccc3s2)c(Cl)c1 | 79.1%
52 | COc1cc(/C=C2\C(=O)Nc3ccc(N(C)C)cc32)cc(OC)c1OC | -17.1% (active)
53 | CC(C)(C)NC(=O)C(OC(=O)C1CCc2cc(F)ccc2O1)c1ccccc1Cl (stereo unspecified) | 83.3%
54 | CSCCC1NC(=O)C(C(C)=Nc2ccccc2)=C1O (stereo unspecified) | 88.6%
55 | CC1(C)C2CCC(O)(C(=O)O)C1C2 (stereo unspecified) | 83.4%
56 | COc1ccc(CCN2COc3c([C@@H](C)CCC=C(C)C)ccc(C)c3C2)cc1OC | 62.8%
57 | COc1ccc(C(=O)C(CN(C)C)c2ccccc2)cc1 (stereo unspecified) | 25.1%

Row | Structure (SMILES) | growth
58 | Oc1ccc(CCCCCCc2ccc(O)cc2)cc1 | 51.1%
59 | c1ccc(C2=Nc3ccccc3SC2)cc1 | 77.6%
60 | O=C(O)c1cn(-c2ccccc2)nc1-c1ccc(O)cc1 | 86.1%
61 | COc1cc(/C=C/C(=O)c2c(C)nc3ccccc3c2C)ccc1OCCCOc1cc2c(cc1OC)C(=O)N1CCC[C@H]1C=N2 | -76.8% (active)
62 | COc1ccc(Br)c2ccccc12 | 93.7%
63 | CC(=O)c1cccc(Nc2ncnc3ccc(NC(=O)c4ccco4)cc23)c1 | 94.3%
64 | CCN(CC)c1ccc(C(=N)c2ccc(N(C)C)cc2)cc1 | 3.16% (active)
65 | CCCCCCCCCCCCCCCCCC1=NC(C)(C)CN1C(C)(C)CO | -1.88% (active)
66 | COC(=O)c1ccc(NC(N)=NCCC(C)(C)c2ccc(C(F)(F)F)cc2)nc1 | 67.3%
67 | CCCCCCCCCCCC1=NC(C)(C)CN1C(C)(C)CO | 49.3%
68 | CO[C@@]12[C@@H]3NC3CN1C1=C(C(=O)C(N)=C(C)C1=O)[C@@H]2COC(N)=O (stereo partly specified) | 2.19% (active)
69 | Cc1cc(NC(=O)c2ccc(N)cc2)ccc1N=Nc1ccc2cc(S(=O)(=O)O)cc(S(=O)(=O)O)c2c1 | 101%
70 | CCCCCCCCCCCCCCCC1=NCC[N+]1(CCO)CCO | 46.9%
71 | CC1CN(CCCOC(=O)Nc2ccc(Cl)cc2)CCN1C(C)(C)C (stereo unspecified) | 114%
72 | O=c1c2sc3ccccc3c2nnn1-c1ccc(F)c(Cl)c1 | 39.5%
73 | Clc1ccccc1Nc1nnc(-c2ccncc2)s1 | 106%
74 | COc1cc2c(cc1I)-c1c(cc(OC)c(OC)c1OC)CC[C@@H]2NC(C)=O | 27.7%
75 | COC(=O)c1cc(Cl)cc([N+](=O)[O-])c1O | 97.2%
76 | CCN(CC)c1ccc2nc3c4ccccc4c(=O)cc-3n(-c3ccccc3)c2c1 | -2.25% (active)
